Publication PMC5540273 (PLoS ONE, 2017)

Tests used:
Conditions in all cases: concentration: 1 μM,replicates: in singlicate; n = 1
NEK11 = system: NEK11
NEK1 = system: NEK1
NEK2 = system: NEK2
NEK3 = system: NEK3
NEK4 = system: NEK4
NEK5 = system: NEK5
NEK6 = system: NEK6
NEK7 = system: NEK7
NEK9 = system: NEK9
NIK = system: T1, NIK
T1 construct: gene MAP3K14
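Note: KINOMEscan kinase panel screen.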

| SMILES | %Inh (NEK11) [%] | %Inh (NEK1) [%] | %Inh (NEK2) [%] | %Inh (NEK3) [%] | %Inh (NEK4) [%] | %Inh (NEK5) [%] | %Inh (NEK6) [%] | %Inh (NEK7) [%] | %Inh (NEK9) [%] | %Inh (NIK) [%] |
| --- | --- | --- | --- | --- | --- | --- | --- | --- | --- | --- |
| N#Cc1cccc(C(=O)NC2CCN(c3ccnc(Nc4ccc(F)cc4)n3)C2)c1 (stereo not drawn) [GSK1379708] | 3 | 0 | 0 | 7 | 11 | 5 | 12 | 0 | 0 | 13 |
| Nc1nccc(-c2ccc3c(N)n[nH]c3c2)n1 [GSK1034945] | 0 | 0 | 3 | 9 | 0 | 4 | 0 | 3 | 10 | 0 |
| COc1cccc(OC)c1C(=O)Nc1cccc(-c2nn3ccccc3c2-c2ccnc(Nc3cccc(F)c3)n2)c1 [GSK361065] | 0 | 0 | 4 | 7 | 0 | 10 | 17 | 0 | 0 | 0 |
| Cc1ccc2c(-c3ccnc(Nc4ccc(C(F)(F)F)cc4)n3)cnn2n1 [GW819776] | 0 | 0 | 0 | 78 | 9 | 84 | 0 | 2 | 6 | 10 |
| O=c1[nH]cc(-c2ccc(O)cc2)c2sc(-c3ccncc3)cc12 [GSK1033723] | 23 | 0 | 0 | 0 | 0 | 17 | 0 | 0 | 18 | 0 |
| COC(=O)Nc1nc2cc(Oc3ccc(NC(=O)Nc4cc(C(F)(F)F)ccc4Cl)cc3)ccc2[nH]1.Cl [GW697465] | 29 | 0 | 0 | 0 | 3 | 0 | 0 | 0 | 28 | 0 |
| Cc1cccc(-c2nc(Nc3ccncc3)c3sccc3n2)n1 [GW869641] | 31 | 0 | 5 | 10 | 14 | 4 | 16 | 3 | 14 | 0 |
| O=C(Nc1cccc(Oc2ccc3nccn3n2)c1)Nc1cccc(C(F)(F)F)c1 | 0 | 0 | 8 | 7 | 0 | 0 | 0 | 0 | 0 | 27 |
| Cn1ccc2ncnc(Oc3ccc(NC(=O)Nc4cccc(C(F)(F)F)c4)c(Cl)c3)c21 | 0 | 0 | 0 | 9 | 0 | 0 | 9 | 0 | 0 | 7 |
| CS(=O)(=O)Nc1ccc(-c2ccnc3[nH]ccc23)cc1 [GSK993273] | 17 | 15 | 0 | 4 | 16 | 2 | 0 | 10 | 14 | 22 |
| CS(=O)(=O)c1cccc(CNc2nc(Nc3ccc4c(c3)[C@@H]3C[C@@H]4CNC3=O)ncc2C(F)(F)F)c1 | 0 | 0 | 0 | 23 | 1 | 0 | 19 | 12 | 2 | 26 |
| CNC(=O)c1ccccc1Nc1nc(Nc2cccc(CS(C)(=O)=O)c2)ncc1C.O=CO [GSK1520489] | 66 | 71 | 78 | 86 | 70 | 100 | 83 | 94.9 | 78 | 23 |
| Cn1ccc2ncnc(Oc3ccc(NC(=O)Nc4cccc(C(F)(F)F)c4)c(F)c3)c21 | 0 | 0 | 15 | 17 | 0 | 7 | 27 | 0 | 0 | 0 |
| OCCn1cc(-c2cnc3nnn(Cc4ccc5ncccc5c4)c3n2)cn1 | 0 | 0 | 6 | 32 | 0 | 0 | 0 | 8 | 0 | 15 |
| Cl.Nc1n[nH]c2cc(-c3ccccn3)ccc12 [GSK2189892] | 0 | 0 | 0 | 1 | 0 | 0 | 0 | 0 | 3 | 0 |
| Cc1nnc(-c2ccc3occ(-c4ccc(S(C)=O)cc4)c3n2)o1 (stereo not drawn) | 0 | 0 | 0 | 23 | 0 | 0 | 0 | 0 | 0 | 0 |
| Cc1ccc(Nc2ccnc(Nc3ccc4c(c3)CS(=O)(=O)C4)n2)cc1O.Cl [GW579362] | 5 | 31 | 17 | 46 | 3 | 70 | 0 | 23 | 27 | 27 |

| SMILES | %Inh (NEK11) [%] | %Inh (NEK1) [%] | %Inh (NEK2) [%] | %Inh (NEK3) [%] | %Inh (NEK4) [%] | %Inh (NEK5) [%] | %Inh (NEK6) [%] | %Inh (NEK7) [%] | %Inh (NEK9) [%] | %Inh (NIK) [%] |
| --- | --- | --- | --- | --- | --- | --- | --- | --- | --- | --- |
| Cc1ccc(C(=O)Nc2ccc(Oc3ccc4nc(NC(=O)C5CC5)cn4c3)c(F)c2)c(=O)n1-c1ccccc1 | 0 | 0 | 5 | 0 | 0 | 0 | 0 | 0 | 0 | 0 |
| C[C@@H]1CNc2c(sc3ccc4nc(-c5ccc(O)cc5)ccc4c23)C(=O)N1 | 0 | 0 | 0 | 20 | 0 | 0 | 38 | 11 | 8 | 84 |
| O=C(Nc1n[nH]c2cc(-c3ccco3)ccc12)C1CC1 [SB-737447] | 24 | 6 | 0 | 28 | 7 | 0 | 0 | 0 | 0 | 0 |
| O=C1NCCc2[nH]c(-c3ccncc3)cc21 | 0 | 0 | 0 | 18 | 0 | 2 | 29 | 0 | 0 | 44 |
| c1ccc(Oc2ccc(Nc3ccnc4ccc(-c5ccccn5)cc34)cc2)cc1 [GW407034] | 0 | 0 | 0 | 9 | 28 | 0 | 1 | 0 | 0 | 9 |
| COc1cccc(C2=C(Nc3cccc(Cl)c3)C(=O)NC2=O)c1 [SB-341556] | 0 | 0 | 13 | 5 | 29 | 0 | 0 | 5 | 1 | 26 |
| CSc1nccc(-c2c(-c3ccc(F)cc3)ncn2CCCN2CCOCC2)n1.Cl [SB-217146] | 0 | 0 | 0 | 38 | 0 | 0 | 0 | 8 | 0 | 33 |
| Cl.c1ccc(Oc2ccc(Nc3ccnc4cc(-c5ccc(CN6CCNCC6)o5)ccc34)cc2)nc1 [GW567142] | 0 | 0 | 6 | 2 | 0 | 0 | 0 | 5 | 17 | 7 |
| CCCC(=O)Nc1n[nH]c2ncccc12 [SB-601436] | 4 | 0 | 0 | 0 | 0 | 0 | 0 | 13 | 0 | 10 |
| O=C(NCC1CC1)c1ccc(-c2cc(C(=O)NC3CC3)ccc2F)cc1 [GW810445] | 0 | 3 | 0 | 0 | 0 | 0 | 0 | 0 | 0 | 0 |
| NC(=O)Nc1sc(-c2ccc(F)cc2)cc1C(N)=O [GW789449] | 0 | 0 | 0 | 47 | 19 | 36 | 13 | 0 | 0 | 37 |
| COc1cc2nccc(Nc3ccc(Oc4ccccc4)cc3)c2cc1OC.Cl [GI261656] | 0 | 0 | 0 | 0 | 0 | 0 | 0 | 0 | 2 | 0 |
| O=C(Nc1ccc(Oc2ccc3nc(NC(=O)C4CC4)cn3n2)c(F)c1)c1cccn(-c2ccccc2)c1=O | 0 | 0 | 0 | 8 | 0 | 54 | 6 | 0 | 0 | 0 |
| CC(=O)Nc1ccc(-c2cc3ncnc(SCC(=O)O)c3s2)cc1 | 0 | 0 | 1 | 12 | 6 | 0 | 4 | 1 | 5 | 11 |
| CCNCC(Cc1ccccc1)NC(=O)c1cc(Br)c(-c2ccnc3[nH]ccc23)s1.Cl.Cl (stereo not drawn) [GSK1383280] | 0 | 79 | 18 | 17 | 0 | 79 | 0 | 0 | 10 | 0 |
| CC(=O)Nc1nc2cnc(Nc3cc(NC(=O)c4cccc(CC(C)(C)C#N)c4)ccc3C)nc2s1 | 0 | 13 | 6 | 30 | 0 | 0 | 13 | 5 | 5 | 0 |
